Screening results from PubChem.
PostGolgi yeast: phenotypic screen on post-Golgi transport, primary screen. post-Golgi transport phenotypic cell assay. inhibition, % at 10 µM. 0.9% of 98,000 active. AID 739, 2007;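 further: yeast cells grown in 1536-well plates; yeast grown about 18 h at 30C before absorbance read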
CYP2C19 inhib: blockers of cytochrome P450 2C19 activity – biochemical, luminescence, ADME assay, primary screen | inhibition, % at 5 µM | 21% of 96,000 active | AID 778, 2007 | P33261 | CYP2C19 Supersomes, luciferin-H EGE luminescence, 30 min;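 active means CYP2C19 inhibition above a set limit at 5 µM in the primary screen, cut at about 50% in these data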
CYP2C9 act: human CYP2C9 activators, primary screen, biochemical, luminescence. recombinant CYP2C9, luciferin-H conversion; stronger effect = higher value; factor 1 = untreated enzyme, 0 = blocked. activation factor at 5 µM. 1.4% of 96,000 active;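 active means activation factor of 2 or more for CYP2C9 at a 5 µM dose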
Target sequence (P11712 whole entry, looked up): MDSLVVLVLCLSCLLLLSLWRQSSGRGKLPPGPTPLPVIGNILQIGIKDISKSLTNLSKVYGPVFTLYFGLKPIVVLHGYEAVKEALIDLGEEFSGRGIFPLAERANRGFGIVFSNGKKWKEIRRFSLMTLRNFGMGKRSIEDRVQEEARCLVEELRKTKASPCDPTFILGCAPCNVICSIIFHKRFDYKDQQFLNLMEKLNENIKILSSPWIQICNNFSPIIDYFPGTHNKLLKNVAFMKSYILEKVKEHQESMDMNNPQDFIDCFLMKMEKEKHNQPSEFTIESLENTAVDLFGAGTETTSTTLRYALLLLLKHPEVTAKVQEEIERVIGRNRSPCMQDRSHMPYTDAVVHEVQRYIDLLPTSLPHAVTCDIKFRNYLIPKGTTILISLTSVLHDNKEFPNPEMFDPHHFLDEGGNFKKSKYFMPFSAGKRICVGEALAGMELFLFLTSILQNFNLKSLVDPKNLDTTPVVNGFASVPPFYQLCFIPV
PostGolgi ctrl: growth inhibition of yeast control strain, primary screen, counter-screen for post-Golgi transport modulator project; 5% of 98,000 active; inhibition, % at 10 µM; AID 738, 2007; efflux-deficient yeast background strain, growth absorbance A615, 16 h
CYP2C9 inh: blockers of cytochrome P450 2C9 activity – biochemical, luminescence, ADME assay, primary screen; inhibition, % at 5 µM; P11712; 20% of 96,000 active; CYP2C9 Supersomes, luciferin-H conversion; AID 777, 2007;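 active means blocking of liver enzyme CYP2C9 beyond about 50% at 5 µM, limit read from the data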
CYP2C19 act: human CYP2C19 activators, primary screen, biochemical, luminescence. Cytochrome P450 2C19 (Homo sapiens), P33261. recombinant CYP2C19, luciferin-H EGE luminescence; stronger effect = higher value; 0 = fully inhibited enzyme, 1 = untreated enzyme. activation factor at 5 µM. 96,000 tested, under 10 active. AID 1025, 2008;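 active means activation factor of at least 2 at 5 µM in the primary screen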
Large screens that a line does not name were inactive. Shown are actives, neighbours in structure and some others; about 32% of the full set was active somewhere. Unless noted, no stated cut-off is given here; in the data, active means inhibition above about 30%; inactive means the rest.

Nc1ccc(C(=O)Nc2ccc3nc(-c4cccnc4)[nH]c3c2)cc1	none
CCNC(=O)COc1cccc2ccccc12	CYP2C19 inhib 54
Cc1nc(NC(=O)COc2ccccc2)sc1C(=O)Nc1cccc(Cl)c1	none
Cc1c(Cc2ccccc2)c(=O)oc2c(C)c(OCc3nn[nH]n3)ccc12	PostGolgi yeast 30.8, CYP2C9 inh 81.3
Cc1nc(N2CCCC2)c2nnn(Cc3ccccc3Cl)c2n1	CYP2C19 inhib 91.2
CCOc1ccc2nc(COC(=O)c3ccco3)c(C(C)=O)[n+]([O-])c2c1	none
Cc1noc(C)c1COc1ccc(C(=O)OCC(=O)c2ccc3c(c2)OCCO3)cc1	none
COc1ccc(N2CCN(C(=O)CCNS(=O)(=O)c3ccc4c(c3)CCC(=O)N4)CC2)cc1	none (no result: CYP2C19 inhib, CYP2C9 act, CYP2C9 inh, CYP2C19 act)
CCOC(=O)c1ccc(OCc2c(C)noc2C)cc1	CYP2C19 inhib 75, CYP2C9 inh 79
CCC(C)OC(=O)C1=C(C)NC(=O)NC1c1ccc(F)cc1 (configuration not stated)	CYP2C19 inhib 95
Cn1nnnc1SCCNCC#Cc1ccccc1	CYP2C19 inhib 85.3
O=C(NCCc1ccc(Cl)cc1)C1CCN(S(=O)(=O)c2cccc3nonc23)CC1	CYP2C9 act 2.5
CC(SCC(=O)Nc1ccc(S(=O)(=O)N2CCCCC2)cc1)C(=O)O (configuration not stated)	CYP2C9 inh 56.3
O=C(Nc1cccc(Cl)c1)N1CCN(C/C=C/c2ccccc2)CC1	PostGolgi yeast 40, CYP2C9 inh 62
COc1ccc(OC2C(=O)N(c3ccc(F)cc3)C2c2ccc(OC)c(OC)c2)cc1 (configuration not stated)	none
Cc1ccc(C(=O)OCC(=O)Nc2sccc2C(N)=O)cc1NC(=O)c1ccco1	CYP2C9 inh 94
CS(=O)(=O)N(CC(=O)NCc1ccc2c(c1)OCO2)Cc1ccc(Cl)cc1	CYP2C19 inhib 78.8, CYP2C9 inh 81.2
CCOC(=O)N1CCN(C(=O)C(c2ccccc2)c2ccccc2)CC1	none
CCOC(=O)Cn1cnc2sc3c(c2c1=O)CCC3	none
CNC(=S)N1CCN(c2cccc(OC)c2)CC1	none
COc1cccc(C(C(=O)Nc2ccc(F)cc2)N(C(=O)Cn2nnc3ccccc32)C2CC2)c1 (configuration not stated)	none
COC(=O)C1=C(COc2ccc(F)cc2)NC(=O)NC1c1ccc(C)cc1C (configuration not stated)	none
CC(C)(C)NC(=O)Cn1c(=O)oc2ccc(Cl)cc21	none (no result: CYP2C19 inhib, CYP2C9 act, CYP2C9 inh, CYP2C19 act)
CCc1nnc(NC(=O)C2CCCN2S(=O)(=O)c2ccc(C)cc2)s1 (configuration not stated)	CYP2C9 inh 65
CCn1c2c(c3cc(Br)ccc31)CCC/C2=N\O	PostGolgi ctrl 41.0
O=[N+]([O-])c1ccc(Nc2nc(N/N=C\c3ccc4c(c3)OCO4)nc(N3CCCCC3)n2)cc1	none
COC(=O)CSc1nc(N2CCCCC2)c2c(c1C#N)CCCC2	CYP2C19 inhib 68, PostGolgi ctrl 38, CYP2C9 inh 90
Cc1ccc2[nH]c3c(c2c1)CC/C(=C/c1ccccc1)C3=O	none
CC(C)(C)C1CCc2nc(NC(=O)Cc3cn4ccsc4n3)sc2C1 (configuration not stated)	PostGolgi ctrl 46
Cc1cc(C)n2nc(C(=O)OCCOc3cccc(Br)c3)nc2n1	none
CCn1nnnc1SCC(=O)c1ccc(NC(C)=O)cc1	none
Cc1ccc(C(=O)NNC(=O)C2CCN(c3nccc(C)n3)CC2)cc1	CYP2C9 inh 50.2
CC(C)N(Cc1ccccc1)S(=O)(=O)N(C)C	CYP2C19 inhib 77
